Measured values: PubChem BioAssay (Tox21)
Results filed as inconclusive are left out. Activity calls are given as the source filed them. Unless noted, calls come from the whole dose curve; as a rule, active = well fitted curve in the direction sought with a large enough effect in the repeat runs; inconclusive = weak or mixed curves; inactive = no such curve, though single readings can be large; an effect the other way counts as inactive or inconclusive.

Legend:
[1] = qHTS assay to identify aromatase inhibitors - cell viability counter screen (AID 743084);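 note: cells stimulated with testosterone during compound exposure; nearly all actives have a fitted effect of over 55% in size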
[2] = target: Aryl hydrocarbon receptor (Homo sapiens) (UniProt P35869); assay: qHTS assay to identify small molecule that activate the aryl hydrocarbon receptor (AhR) signaling pathway (AID 743085);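 note: HG2L7.5c1 human HepG2 liver cells with stably integrated DRE-driven firefly reporter; series mostly up to about 70 µM; nearly all actives have a fitted effect of over 15% in size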
Outline: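 Luminescence read-out: ONE-Glo reagent, 30 min at room temperature, in HG2L7.5c1 HepG2 reporter cells treated 24 h at 37C. Viability was measured beforehand by CellTiter-Fluor fluorescence after 30 min at 37C.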

[3] = qHTS assay to identify small molecule that activate the aryl hydrocarbon receptor (AhR) signaling pathway - cell viability counter screen (AID 743086);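 note: HepG2 liver cells carrying the AhR DRE luciferase reporter; series mostly up to about 70 µM; nearly all actives have a fitted effect of over 45% in size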
Outline: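 HepG2-AhR-luc (HG2L7.5c1) cells, 4000/well, were preincubated 5 h at 37C, exposed to compound in qHTS format for 24 hr at 37C, then given CellTiter-Fluor for 30 min; viability was read as fluorescence in the reporter wells.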

[4] = target: Peroxisome proliferator-activated receptor gamma (Homo sapiens) (UniProt P37231); assay: qHTS assay to identify small molecule agonists of the peroxisome proliferator-activated receptor gamma (PPARg) signaling pathway (AID 743094; active = well fitted activation curve with a large enough effect in the signal ratio in the repeat runs, not every such curve was filed as active; the % refers to the signal ratio)
Outline: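 Compounds dissolved in DMSO were added to PPARg UAS-bla HEK293H cells for 17 h at 37C, and reporter expression was quantified by fluorescence intensity after 1 h with LiveBLAzer B/G FRET substrate.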

[5] = target: Peroxisome proliferator-activated receptor gamma (Homo sapiens) (UniProt P37231); assay: qHTS assay to identify small molecule antagonists of the peroxisome proliferator-activated receptor gamma (PPARg) signaling pathway (AID 743191; calls by dose curve; note: series mostly up to about 63 µM; nearly all actives have a fitted effect of over 30% in size)
Outline: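 GeneBLAzer PPARg UAS-bla HEK293H cells carrying a UAS-driven beta-lactamase reporter were plated at 3000 cells/well, preincubated 5 h at 37C, then given compound for 17 h at 37C; LiveBLAzer B/G FRET substrate was read after 1 h at room temperature.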

[6] = qHTS assay to identify small molecule antagonists of the peroxisome proliferator-activated receptor gamma (PPARg) signaling pathway - cell viability counter screen (AID 743194); note: nearly all actives have a fitted effect of over 55% in size
Outline: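 PPARg-UAS-bla HEK293H cells were plated, rested 5 h at 37 C, then treated with compounds plus rosiglitazone (50 nM final) for 17 h at 37 C; viability was then read by CellTiter-Glo luminescence after 30 min at room temperature.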

[7] = qHTS assay for small molecule agonists of the antioxidant response element (ARE) signaling pathway (AID 743202; active = well fitted activation curve with a large enough effect in the signal ratio in the repeat runs, not every such curve was filed as active; the % refers to the signal ratio; note: potency is the fitted concentration of half-maximal effect)
Outline: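 Compounds delivered in DMSO to ARE-bla HepG2 cells (2,000 cells/well, pre-incubated 5 h) and left 16 h at 37 C. LiveBLAzer B/G FRET substrate then added for 2 h at RT before fluorescence reading.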

[8] = qHTS assay for small molecule agonists of the antioxidant response element (ARE) signaling pathway - cell viability counter screen (AID 743203; calls by dose curve; note: nearly all actives have a fitted effect of over 55% in size)
Outline: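 Following 16 hrs of compound treatment at 37C, HepG2 cells with an ARE-controlled beta-lactamase gene were lysed with CellTiter-Glo. Luminescence was read after 30 min at room temperature.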

[9] = qHTS assay for small molecule activators of the heat shock response signaling pathway - cell viability counter screen (AID 743209); note: nearly all actives have a fitted effect of over 50% in size
Outline: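 Readout: CellTiter-Glo luminescence, 30 min at room temperature. System: HSE-bla HeLa cells, 1500/well, plated overnight. Treatment: compounds in DMSO, 5 h at 37 C.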

[10] = qHTS assay for small molecule activators of the heat shock response signaling pathway (AID 743210; active = well fitted activation curve with a large enough effect in the signal ratio in the repeat runs, with a control signal flat, not every such curve was filed as active; the % refers to the signal ratio;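 note: HeLa cells with beta-lactamase reporter driven by heat shock elements; series mostly up to about 63 µM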)
Outline: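 Reporter gene assay: HeLa cells stably bearing an HSE-bla construct, compound treatment 5 h at 37 C, LiveBLAzer substrate 2.5 h at RT, fluorescence intensity.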

[11] = qHTS assay to identify small molecule agonists of the peroxisome proliferator-activated receptor delta (PPARd) signaling pathway - cell viability counter screen (AID 743211); note: nearly all actives have a fitted effect of over 55% in size
Outline: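 Read-out: CellTiter-Glo luminescence, 30 min RT, measured in the same wells as the beta-lactamase reporter. Cells: GeneBLAzer PPAR delta UAS-bla HEK293H, 3000 cells/well, compound exposure 17 h at 37C.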

[12] = target: Peroxisome proliferator-activated receptor delta (Homo sapiens) (UniProt Q03181); assay: qHTS assay to identify small molecule agonists of the peroxisome proliferator-activated receptor delta (PPARd) signaling pathway (AID 743212; calls by dose curve)
Outline: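 A PPARd-bla HEK293H line with beta-lactamase under an Upstream Activator Sequence is treated with compounds at 37 C. Substrate loading for 2 h at room temperature precedes the fluorescence measurement.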

[13] = qHTS assay to identify small molecule antagonists of the peroxisome proliferator-activated receptor delta (PPARd) signaling pathway - cell viability counter screen (AID 743213); note: nearly all actives have a fitted effect of over 50% in size
Outline: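 PPARd-bla HEK293H cells were treated with compounds plus agonist L165041 (300 nM final) for 17 h at 37 C. Viability was then read in the same wells by CellTiter-Glo luminescence after 30 min at room temperature.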

[14] = target: Peroxisome proliferator-activated receptor delta (Homo sapiens) (UniProt Q03181); assay: qHTS assay to identify small molecule antagonists of the peroxisome proliferator-activated receptor delta (PPARd) signaling pathway (AID 743215; active = well fitted inhibition curve with a large enough effect in the signal ratio in the repeat runs, not every such curve was filed as active; the % refers to the signal ratio;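 note: cells stimulated with agonist L165041 at 300 nM final during compound exposure; series mostly up to about 62 µM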)
Outline: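 HEK293H UAS-bla, PPARd; agonist L165041 300 nM final with cpd in DMSO; 37 C 17 h; FRET substrate, RT 2 h; fluorescence intensity.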

[15] = qHTS assay to identify small molecule agonists of the farnesoid-X-receptor (FXR) signaling pathway - cell viability counter screen (AID 743218); note: nearly all actives have a fitted effect of over 45% in size
Outline: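 Parallel cytotoxicity test: compound-treated (16 h, 37 C) HEK 293T FXR-bla reporter cells were lysed with CellTiter-Glo and luminescence recorded.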

[16] = qHTS assay to identify small molecule antagonists of the farnesoid-X-receptor (FXR) signaling pathway - cell viability counter screen (AID 743221; active = well fitted cell-killing curve with a large enough effect in the repeat runs, not every such curve was filed as active; note: nearly all actives have a fitted effect of over 50% in size)
Outline: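 HEK 293T FXR-bla cells, 5 h pre-incubation; compound + CDCA 50 uM final, 16 h, 37 C; beta-lactamase FRET read first, then CellTiter-Glo luminescence, 30 min RT.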

[17] = target: Vitamin D3 receptor (Homo sapiens) (UniProt P11473); assay: qHTS assay to identify small molecule agonists of the vitamin D receptor (VDR) signaling pathway (AID 743222; calls by dose curve)
Outline: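 In VDR-bla cells, compound-induced beta-lactamase expression is quantified by FRET substrate fluorescence. Treatment lasts 16 h at 37C; substrate develops 2 h at room temperature.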

[18] = target: Vitamin D3 receptor (Homo sapiens) (UniProt P11473); assay: qHTS assay to identify small molecule antagonists of the vitamin D receptor (VDR) signaling pathway (AID 743223; active = well fitted inhibition curve with a large enough effect in the signal ratio in the repeat runs, not every such curve was filed as active; the % refers to the signal ratio)
Outline: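 Beta-lactamase reporter read-out: FRET substrate fluorescence after 2 h at room temperature, following 16 h exposure of VDR-bla cells to test compound plus 3 nM (final) 1alpha,25-dihydroxyvitamin D3 agonist at 37C.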

[19] = target: Bile acid receptor (Homo sapiens) (UniProt Q96RI1); assay: qHTS assay to identify small molecule antagonists of the farnesoid-X-receptor (FXR) signaling pathway (AID 743217; active = well fitted inhibition curve with a large enough effect in the signal ratio in the repeat runs, not every such curve was filed as active; the % refers to the signal ratio)
Outline: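 GeneBLAzer FXR-UAS-bla HEK 293T, CDCA-stimulated (50 uM final). Compound treatment 16 h, 37 °C. Detection: beta-lactamase cleavage of B/G FRET substrate, fluorescence.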

[20] = target: Bile acid receptor (Homo sapiens) (UniProt Q96RI1); assay: qHTS assay to identify small molecule agonists of the farnesoid-X-receptor (FXR) signaling pathway (AID 743220; active = well fitted activation curve with a large enough effect in the signal ratio in the repeat runs, not every such curve was filed as active; the % refers to the signal ratio)
Outline: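 Beta-lactamase reporter under UAS control in GeneBLAzer FXR HEK 293T cells (5000/well) measured with LiveBLAzer FRET substrate after 2 h at room temperature. Compound exposure lasted 16 h at 37C.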

Measured: Potency

Peroxisome proliferator-activated receptor delta (Homo sapiens), sequence (Q03181 whole entry, looked up): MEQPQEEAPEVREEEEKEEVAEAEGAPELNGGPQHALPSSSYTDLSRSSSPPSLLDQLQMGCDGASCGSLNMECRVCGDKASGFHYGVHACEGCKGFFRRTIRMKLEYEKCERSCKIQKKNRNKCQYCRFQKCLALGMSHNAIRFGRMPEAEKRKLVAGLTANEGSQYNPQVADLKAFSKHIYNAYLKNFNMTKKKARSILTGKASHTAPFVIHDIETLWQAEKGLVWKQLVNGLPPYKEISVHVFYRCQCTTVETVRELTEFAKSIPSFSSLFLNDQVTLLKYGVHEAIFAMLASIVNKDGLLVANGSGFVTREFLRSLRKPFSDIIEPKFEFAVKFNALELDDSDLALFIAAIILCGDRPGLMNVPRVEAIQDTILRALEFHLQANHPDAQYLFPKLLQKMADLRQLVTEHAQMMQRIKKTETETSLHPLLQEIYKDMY
Vitamin D3 receptor (Homo sapiens), sequence (P11473 whole entry, looked up): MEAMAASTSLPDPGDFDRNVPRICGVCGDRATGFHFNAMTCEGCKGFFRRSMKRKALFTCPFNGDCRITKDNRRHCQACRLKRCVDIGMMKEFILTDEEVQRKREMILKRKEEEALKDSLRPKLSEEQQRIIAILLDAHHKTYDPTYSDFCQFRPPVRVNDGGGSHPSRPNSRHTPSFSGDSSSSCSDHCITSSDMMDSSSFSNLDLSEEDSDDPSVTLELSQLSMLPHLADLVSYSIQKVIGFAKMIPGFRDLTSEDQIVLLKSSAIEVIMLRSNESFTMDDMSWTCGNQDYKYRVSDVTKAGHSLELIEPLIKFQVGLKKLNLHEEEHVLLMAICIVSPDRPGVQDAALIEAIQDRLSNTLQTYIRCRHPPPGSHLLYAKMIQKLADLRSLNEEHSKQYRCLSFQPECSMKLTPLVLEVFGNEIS
Aryl hydrocarbon receptor (Homo sapiens), sequence (P35869 whole entry, looked up): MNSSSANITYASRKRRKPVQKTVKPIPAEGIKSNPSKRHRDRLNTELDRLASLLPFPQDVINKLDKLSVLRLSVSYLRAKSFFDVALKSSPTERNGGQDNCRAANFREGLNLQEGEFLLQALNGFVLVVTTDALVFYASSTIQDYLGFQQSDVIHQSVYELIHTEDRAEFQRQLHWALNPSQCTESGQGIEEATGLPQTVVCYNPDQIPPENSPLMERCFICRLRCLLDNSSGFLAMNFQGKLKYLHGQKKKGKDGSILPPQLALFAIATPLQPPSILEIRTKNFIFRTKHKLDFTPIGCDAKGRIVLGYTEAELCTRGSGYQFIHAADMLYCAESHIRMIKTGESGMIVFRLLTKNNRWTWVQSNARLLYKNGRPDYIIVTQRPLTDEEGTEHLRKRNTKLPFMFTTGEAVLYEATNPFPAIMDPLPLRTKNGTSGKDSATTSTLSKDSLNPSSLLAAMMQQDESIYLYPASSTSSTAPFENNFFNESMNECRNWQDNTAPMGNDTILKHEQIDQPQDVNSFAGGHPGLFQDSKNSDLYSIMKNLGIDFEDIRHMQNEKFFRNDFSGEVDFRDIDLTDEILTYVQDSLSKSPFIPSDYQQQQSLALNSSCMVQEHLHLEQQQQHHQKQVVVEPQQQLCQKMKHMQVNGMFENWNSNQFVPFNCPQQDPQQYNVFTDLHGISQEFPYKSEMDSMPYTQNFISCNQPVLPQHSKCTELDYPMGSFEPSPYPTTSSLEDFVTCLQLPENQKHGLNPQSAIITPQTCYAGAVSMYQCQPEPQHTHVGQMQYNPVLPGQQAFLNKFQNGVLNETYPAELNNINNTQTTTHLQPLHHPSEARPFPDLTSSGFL
Bile acid receptor (Homo sapiens), sequence (Q96RI1 whole entry, looked up): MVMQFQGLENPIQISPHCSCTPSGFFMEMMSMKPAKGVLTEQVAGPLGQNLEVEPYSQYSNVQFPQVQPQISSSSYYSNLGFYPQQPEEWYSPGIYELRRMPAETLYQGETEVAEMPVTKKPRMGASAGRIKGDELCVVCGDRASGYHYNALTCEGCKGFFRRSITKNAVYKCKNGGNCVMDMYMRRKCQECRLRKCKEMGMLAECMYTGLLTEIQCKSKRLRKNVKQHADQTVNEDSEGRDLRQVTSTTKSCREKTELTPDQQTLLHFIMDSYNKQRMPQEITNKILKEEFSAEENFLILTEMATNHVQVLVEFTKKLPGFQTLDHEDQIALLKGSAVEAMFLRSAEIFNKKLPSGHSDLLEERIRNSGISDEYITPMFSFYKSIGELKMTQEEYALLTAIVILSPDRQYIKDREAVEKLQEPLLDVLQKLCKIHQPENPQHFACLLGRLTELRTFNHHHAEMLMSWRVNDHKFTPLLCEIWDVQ
Peroxisome proliferator-activated receptor gamma (Homo sapiens), sequence (P37231 whole entry, looked up): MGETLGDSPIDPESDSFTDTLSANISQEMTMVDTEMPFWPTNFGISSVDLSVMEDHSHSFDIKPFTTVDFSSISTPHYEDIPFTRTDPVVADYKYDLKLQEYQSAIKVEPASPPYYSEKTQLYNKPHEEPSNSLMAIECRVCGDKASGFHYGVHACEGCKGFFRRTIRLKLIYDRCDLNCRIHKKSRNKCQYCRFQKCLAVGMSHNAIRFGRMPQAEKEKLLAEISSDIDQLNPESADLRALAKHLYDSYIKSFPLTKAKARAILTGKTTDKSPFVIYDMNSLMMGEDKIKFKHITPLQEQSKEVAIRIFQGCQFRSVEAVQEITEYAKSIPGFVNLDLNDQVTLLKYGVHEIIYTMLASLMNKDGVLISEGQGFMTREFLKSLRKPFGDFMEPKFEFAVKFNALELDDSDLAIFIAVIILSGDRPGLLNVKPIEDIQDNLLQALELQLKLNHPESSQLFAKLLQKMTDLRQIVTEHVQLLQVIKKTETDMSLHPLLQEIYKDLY

C=C(C)C(=O)OCCCCCCCCCCCCCCCCCC
not listed: [19] | [20]
inactive: all other assays above

C1COCCO1
not listed: [7]
inactive: all other assays above

OCc1ccccn1
active: [7] 11.9 µM
not listed: [17] | [18] | [19] | [20]
inactive: all other assays above

COc1nc(C)nc(N)n1
not listed: [17] | [19] | [20]
inactive: all other assays above

Cc1cc(C)cc(OCC2CNC(=O)O2)c1 (configuration not stated)
not listed: [14]
inactive: all other assays above

OC[C@H]1O[C@@H]2O[C@H]3[C@H](O)[C@@H](O)[C@@H](O[C@H]4[C@H](O)[C@@H](O)[C@@H](O[C@H]5[C@H](O)[C@@H](O)[C@@H](O[C@H]6[C@H](O)[C@@H](O)[C@@H](O[C@H]7[C@H](O)[C@@H](O)[C@@H](O[C@H]8[C@H](O)[C@@H](O)[C@@H](O[C@H]9[C@H](O)[C@@H](O)[C@@H](O[C@H]1[C@H](O)[C@H]2O)O[C@@H]9CO)O[C@@H]8CO)O[C@@H]7CO)O[C@@H]6CO)O[C@@H]5CO)O[C@@H]4CO)O[C@@H]3CO
not listed: [12] | [14] | [19] | [20]
inactive: all other assays above

O=C1OC(=O)c2cc([N+](=O)[O-])ccc21
not listed: [7] | [19] | [20]
inactive: all other assays above
